# Laboratory results as given in PubChem BioAssay.
# Several values for one entry are separate records, joined by “and”; a condition that tells them apart may be missing. Equal values may be shown once. Records with an inconclusive call do not appear. Activity calls are given as the source filed them. Unless noted, no cut-off is given here; in the data, nearly all actives have AC50 up to about 26 µM.
# How the values were obtained:
# [1] = polyglutamine-triggered caspase-3 activation inhibitors, cell-based (AID 1583); details: polyglutamine-induced caspase-3 activation, cell assay; stronger effect = higher value;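 tested at 10 µM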
# [2] = suppressors of polyQ aggregation in yeast, 75Q-TubU reporter (AID 1593); details: Yeast 75Q polyglutamine aggregation reporter
# [3] = liver-stage malaria parasite growth inhibition, primary screen, cell-based, HepG2, luciferase luminescence, HepG2 viability (AID 624349; in the data active = parasite load remaining mostly below about 12%, no sharp cut-off; inactive = mostly above about 10%;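 note: 100% = mean of DMSO negative control wells on the same plate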); details: P. berghei liver stage in HepG2, luciferase luminescence, concentration not given here; parasite load remaining: stronger effect = lower value; viability: measured here: HepG2 viability without parasites
# [4] = differential killing of epithelial or mesenchymal cells, primary screen, imaging, PC-3E GFP, TEM4-18 mCherry, co-culture (AID 1345086;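 active = compounds killing one labelled cell type while sparing the other, by normalised counts and ratio limits, not self-fluorescent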;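 for all read-outs here: cells exposed to compound for 72 h before imaging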;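 for red/green cell ratio (normalised): normalised mesenchymal count divided by normalised epithelial count so high means epithelial killing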); details: imaging cell counts, at 1 µM; for red/green cell ratio (normalised): actives lie on both sides, counts scaled to control wells, 1 = unselective
# [5] = system: Aerobactin synthetase IucA (Klebsiella pneumoniae); experiment: IucA aerobactin synthetase inhibitors, biochemical, Tocris library, absorbance (AID 1345561; call rule not given here;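 note: 100% = enzyme without compound and 0% = no enzyme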); details: purified IucA enzyme assay, absorbance (OD) read-out; stronger effect = lower value;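 tested at 8 µM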
# [6] = growth inhibition of DIPG glioma cells, dose response, cell-based, SU-DIPG-XVII, MIPE5.0, CellTiter-Glo, qHTS (AID 1347060); details: SU-DIPG-XVII viability, CellTiter-Glo ATP luminescence;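 for AC50: cells exposed to compound for 48 hours before viability readout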
# [7] = growth inhibition of DIPG glioma cells, dose response, cell-based, SU-DIPG-XIII, MIPE4.0, CellTiter-Glo, qHTS (AID 1347061; cut-off not given, nearly all actives have AC50 up to about 37 µM;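 note: cells exposed to compound for 48 hours before readout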); details: SU-DIPG-XIII viability, CellTiter-Glo ATP luminescence
# [8] = growth inhibition of DIPG glioma cells, dose response, cell-based, JHH-DIPG-1, MIPE4.0, CellTiter-Glo, qHTS (AID 1347062; cut-off not given, nearly all actives have AC50 up to about 27 µM;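 for AC50: cells exposed to compound for two days before readout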); details: JHH-DIPG-1 viability, CellTiter-Glo ATP luminescence
# [9] = growth inhibition of DIPG glioma cells, dose response, cell-based, SU-DIPG-IV, MIPE4.0, CellTiter-Glo, qHTS (AID 1347063; cut-off not given, nearly all actives have AC50 up to about 30 µM;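 note: compound exposure lasted 48 hours before the viability readout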); details: SU-DIPG-IV viability, CellTiter-Glo ATP luminescence
# [10] = growth inhibition of DIPG glioma cells, dose response, cell-based, SU-DIPG-XIII, MIPE5.0, CellTiter-Glo, qHTS (AID 1347064; cut-off not given, nearly all actives have AC50 up to about 23 µM;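 for AC50: cells exposed to compound for 48 hours before the viability read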); details: SU-DIPG-XIII viability, CellTiter-Glo ATP luminescence
# [11] = viability loss in pontine glioma line – cell-based, SU-DIPG-XXV, MIPE5.0, CellTiter-Glo, qHTS, dose response (AID 1347065); details: CellTiter-Glo ATP luminescence;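 note: cells exposed to compound for 48 hours before ATP readout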
# [12] = SU-DIPG-VI glioma cell viability, MIPE4.0 library, CellTiter-Glo luminescence, qHTS (AID 1347066; cut-off not given, nearly all actives have AC50 up to about 30 µM;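 note: cells exposed to compound for 48 hours before readout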); details: CellTiter-Glo ATP luminescence
# [13] = JHH-DIPG-1 glioma cell viability, MIPE5.0 library, CellTiter-Glo luminescence, qHTS (AID 1347067); details: JHH-DIPG-1 glioma viability, CellTiter-Glo ATP luminescence;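 note: cells exposed to compound for 48 hours before readout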
# [14] = SU-DIPG-XXV glioma cell viability, MIPE5.0 library, qHTS (AID 1347068; cut-off not given, nearly all actives have IC50 up to about 30 µM;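 for IC50: cells exposed to compound for 48 hours before viability readout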)
# [15] = sensitizers of A549 cells to miR-34 induction, primary screen, imaging, A549 dox-inducible miR-34, nuclei and caspase counts (AID 1347080;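 active = compounds whose cell count with miR-34 switched on is under 0.7 times the count with it off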); details: A549 miR-34 inducible, Hoechst nuclei count, 48 h
# [16] = viability rescue of complex I mutant cybrids, primary screen, cell-based, galactose medium, ATP luminescence (AID 1645843;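 active = z-score of at least 1.8 in each of two replicates, scored against plate mean and spread of sample wells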;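 note: positive z means more ATP and so rescue of galactose-driven cybrid death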); details: complex I mutant cybrid cells, 72 h, stronger effect = higher value
# [17] = modifiers of HSF1 nuclear foci, imaging, Selleck Cancer Library (AID 1347162; in the data active = plate-normalised HSF1 focus index below about 0.46); details: human cells, at 10 µM; SSMD: measured here: HSF1 foci SSMD mean; cell count: measured here: cell number; plate-normalised HSF1 focus index: stronger effect = lower value
# [18] = survival rescue of mitochondrial mutant cells in low glucose, primary screen, MELAS cybrids, Rieske KO mouse fibroblasts, CellTiter-Glo (AID 1508586;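 active = mean z-score across replicates of 1.96 or higher in either the MELAS or the Rieske mutant cell line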;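 note: z relative to plate mean and SD of compound and empty wells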)
# [19] = measured here: epithelial PC-3E GFP cell survival
# [20] = measured here: mesenchymal TEM4-18 mCherry cell survival
# [21] = stronger effect = lower value, cell number ratio, induced over uninduced
# [22] = measured here: relative caspase fold change +Dox/-Dox
# [23] = measured here: total cells with miR-34 induction, stronger effect = lower value
# [24] = measured here: total cells without miR-34 induction
smiles,measurement,setting,value
COC(=O)C(N)CS (stereo not given),inhibition,[1],-5.77%
same,score,[2],1.37
same,parasite load remaining,[3],102% (inactive)
same,viability,[3],69.9%
same,red/green cell ratio (normalised),[4],0.97 (inactive)
same,normalised cell number,[4]; [19],1.14
same,normalised cell number,[4]; [20],1.11
CC(C)Oc1ccc2c(=O)cc(-c3ccccc3)oc2c1,inhibition,[1],19.6%
same,score,[2],0.68
same,red/green cell ratio (normalised),[4],0.86 (inactive)
same,normalised cell number,[4]; [19],1.15
same,normalised cell number,[4]; [20],0.99
COC1=CC(C)[C@@H]2C[C@H]3OC(=O)C[C@H]4C(C)=C(OC)C(=O)C([C@@]34C)[C@@]2(C)C1=O (stereo not given in full),inhibition,[1],22.5%
same,score,[2],1.3
same,red/green cell ratio (normalised),[4],0.78 (inactive)
same,normalised cell number,[4]; [19],1.31
same,normalised cell number,[4]; [20],1.03
CC(=O)Oc1ccc2c(c1)CCC1C2CC[C@@]2(C)C1CC[C@@H]2OC(C)=O (stereo not given in full),inhibition,[1],10.6%
same,score,[2],-0.45
same,parasite load remaining,[3],102% (inactive)
same,viability,[3],70.5%
same,red/green cell ratio (normalised),[4],0.86 (inactive)
same,normalised cell number,[4]; [19],1.29
same,normalised cell number,[4]; [20],1.12
CC1CCC2(OC1)OC1CC3C4CC[C@H]5C[C@@H](O)CC[C@]5(C)C4CC(=O)[C@]3(C)C1C2C (stereo not given in full),inhibition,[1],11.6%
same,score,[2],1.42
same,parasite load remaining,[3],106% (inactive)
same,viability,[3],69.7%
same,red/green cell ratio (normalised),[4],1.26 (inactive)
same,normalised cell number,[4]; [19],1.02
same,normalised cell number,[4]; [20],1.27
CC1=C2C(=CO[C@H](C)[C@H]2C)C(=O)C(C(=O)O)=C1O,inhibition,[1],1.38%
same,score,[2],0.74
same,red/green cell ratio (normalised),[4],1.08 (inactive) and 1.06 (inactive) and 0.92 (inactive)
same,normalised cell number,[4]; [19],0.92 and 0.97 and 1.03
same,normalised cell number,[4]; [20],0.99 and 1.03 and 0.95
O=C(/C=C/c1ccc(O)c(O)c1)OC(Cc1ccc(O)c(O)c1)C(=O)O (stereo not given),parasite load remaining,[3],107% (inactive)
same,viability,[3],70.8%
same,red/green cell ratio (normalised),[4],1.03 (inactive)
same,normalised cell number,[4]; [19],1.08
same,normalised cell number,[4]; [20],1.12
Nc1ccn(C2O[C@H](CO)[C@@H](O)[C@H]2O)c(=O)n1 (stereo not given in full),inhibition,[1],22%
same,score,[2],1.09
same,red/green cell ratio (normalised),[4],1.13 (inactive)
same,normalised cell number,[4]; [19],1.06
same,normalised cell number,[4]; [20],1.19
CCN(c1ccccc1)c1cc(NC)[n+](C)c(C)n1,remaining activity,[5],84.7% (inactive)
same,outcome,[6],inactive
same,outcome,[7],inactive
same,outcome,[8],inactive
same,outcome,[9],inactive
same,outcome,[10],inactive
same,outcome,[11],inactive
same,outcome,[12],inactive
same,outcome,[13],inactive
same,outcome,[14],inactive
same,fold change,[15]; [21],1.03 (inactive)
same,fold change,[15]; [22],0.719
same,cell count,[15]; [23],7990
same,cell count,[15]; [24],7790
same,z-score,[16],0.245 (inactive)
CC(=O)O[C@@H]1CC2C(C)(C)C(=O)C=C[C@]2(C)C2CC[C@@]3(C)[C@H](c4ccoc4)OC(=O)[C@H]4O[C@]43[C@@]21C (stereo not given in full),inhibition,[1],-6.23%
same,score,[2],0.97
same,parasite load remaining,[3],2.66% (inactive)
same,viability,[3],98.4%
same,red/green cell ratio (normalised),[4],1.12 (inactive)
same,normalised cell number,[4]; [19],0.89
same,normalised cell number,[4]; [20],0.99
C[N+]1(C)C2CC(OC(=O)[C@@H](CO)c3ccccc3)CC1C1OC12 (stereo not given in full),inhibition,[1],17.7%
same,score,[2],1.45
same,parasite load remaining,[3],89.5% (inactive) and 73.4% (inactive)
same,viability,[3],78.8% and 91.6%
same,red/green cell ratio (normalised),[4],1.4 (inactive)
same,normalised cell number,[4]; [19],0.85
same,normalised cell number,[4]; [20],1.19
CC(=O)Oc1ccc2c(c1)CCC1C2CC[C@]2(C)C(=O)CCC12 (stereo not given in full),parasite load remaining,[3],88.9% (inactive)
same,viability,[3],66.4%
same,red/green cell ratio (normalised),[4],0.81 (inactive)
same,normalised cell number,[4]; [19],1.27
same,normalised cell number,[4]; [20],1.03
CC(=O)OCC(=O)[C@@]1(O)[C@H](C)CC2C3CCC4=CC(=O)C=C[C@]4(C)[C@@]3(F)[C@@H](O)C[C@@]21C (stereo not given in full),inhibition,[1],52.6%
same,score,[2],0.99
same,parasite load remaining,[3],140% (inactive)
same,viability,[3],73.1%
same,red/green cell ratio (normalised),[4],1.26 (inactive)
same,normalised cell number,[4]; [19],1.37
same,normalised cell number,[4]; [20],1.74
O=c1[nH]nc(Sc2ncc([N+](=O)[O-])s2)n1-c1ccc2c(c1)OCCO2,remaining activity,[5],125% (inactive)
same,AC50,[6],3.72 µM (active)
same,AC50,[7],5.9 µM (active)
same,AC50,[8],5.26 µM (active)
same,AC50,[10],3.72 µM (active)
same,AC50,[11],2.35 µM (active)
same,AC50,[12],2.64 µM (active)
same,AC50,[13],2.95 µM (active)
same,IC50,[14],23.5 µM (active)
same,fold change,[15]; [21],1.25 (inactive)
same,fold change,[15]; [22],0.969
same,cell count,[15]; [23],2070
same,cell count,[15]; [24],1660
same,SSMD,[17],-8.15
same,cell count,[17],5980
same,plate-normalised HSF1 focus index,[17],0.592 (inactive)
same,z-score,[16],-0.705 (inactive)
COc1ccc(CCN(C)CCCOc2ccc(S(=O)(=O)c3c(C(C)C)c4ccccc4n3C)cc2)cc1OC,remaining activity,[5],115% (inactive)
same,AC50,[6],18.6 µM (active)
same,AC50,[10],23.5 µM (active)
same,AC50,[11],9.34 µM (active)
same,outcome,[12],inactive
same,AC50,[13],10.5 µM (active)
same,fold change,[15]; [21],1.02 (inactive)
same,fold change,[15]; [22],0.864
same,cell count,[15]; [23],222
same,cell count,[15]; [24],219
same,SSMD,[17],-4.23
same,cell count,[17],5740
same,plate-normalised HSF1 focus index,[17],0.749 (inactive)
same,z-score,[16],-1.04 (inactive)
COc1cc(OC)c(NC(=O)Nc2cc(C)on2)cc1Cl,remaining activity,[5],101% (inactive)
same,outcome,[6],inactive
same,outcome,[7],inactive
same,outcome,[8],inactive
same,outcome,[9],inactive
same,outcome,[10],inactive
same,outcome,[11],inactive
same,outcome,[12],inactive
same,outcome,[13],inactive
same,fold change,[15]; [21],0.801 (inactive) and 0.945 (inactive)
same,fold change,[15]; [22],0.762 and 1.52
same,cell count,[15]; [23],8290 and 9250
same,cell count,[15]; [24],10400 and 9800
same,z-score,"[18]; MELAS cybrid survival, CellTiter-Glo 48 h, stronger effect = higher value",-0.366 (inactive)
same,z-score,"[18]; Rieske KO mouse fibroblast survival, CellTiter-Glo 72 h",1.34
same,z-score,[16],1.75 (inactive)
O=C1Nc2ccc(I)cc2/C1=C/c1cc(Br)c(O)c(Br)c1,remaining activity,[5],117% (inactive)
same,outcome,[6],inactive
same,outcome,[8],inactive
same,outcome,[10],inactive
same,outcome,[12],inactive
same,outcome,[13],inactive
same,fold change,[15]; [21],0.983 (inactive) and 1.01 (inactive) and 0.869 (inactive)
same,fold change,[15]; [22],1.44 and 1.3 and 0.748
same,cell count,[15]; [23],8580 and 4160 and 8980
same,cell count,[15]; [24],8730 and 4120 and 10300
same,z-score,[16],-0.635 (inactive) and -0.18 (inactive)
